{"source": "PubChem BioAssay AID1779", "about": "(Sanford-Burnham Center for Chemical Genomics, 2009)", "note": "Hit rate of the full screen: of about 290,000 compounds, about 160 (0.055%) were called active. Rule as the data show it: active = inhibition above about 50%; inactive = the rest. The list comes from a sample in which actives are over-represented; it also holds similar structures and randomly drawn compounds.", "data": [{"target": "Tyrosine-protein phosphatase non-receptor type 22 (Homo sapiens) (UniProt Q9Y2R2)", "sequence (Q9Y2R2 whole entry, looked up)": "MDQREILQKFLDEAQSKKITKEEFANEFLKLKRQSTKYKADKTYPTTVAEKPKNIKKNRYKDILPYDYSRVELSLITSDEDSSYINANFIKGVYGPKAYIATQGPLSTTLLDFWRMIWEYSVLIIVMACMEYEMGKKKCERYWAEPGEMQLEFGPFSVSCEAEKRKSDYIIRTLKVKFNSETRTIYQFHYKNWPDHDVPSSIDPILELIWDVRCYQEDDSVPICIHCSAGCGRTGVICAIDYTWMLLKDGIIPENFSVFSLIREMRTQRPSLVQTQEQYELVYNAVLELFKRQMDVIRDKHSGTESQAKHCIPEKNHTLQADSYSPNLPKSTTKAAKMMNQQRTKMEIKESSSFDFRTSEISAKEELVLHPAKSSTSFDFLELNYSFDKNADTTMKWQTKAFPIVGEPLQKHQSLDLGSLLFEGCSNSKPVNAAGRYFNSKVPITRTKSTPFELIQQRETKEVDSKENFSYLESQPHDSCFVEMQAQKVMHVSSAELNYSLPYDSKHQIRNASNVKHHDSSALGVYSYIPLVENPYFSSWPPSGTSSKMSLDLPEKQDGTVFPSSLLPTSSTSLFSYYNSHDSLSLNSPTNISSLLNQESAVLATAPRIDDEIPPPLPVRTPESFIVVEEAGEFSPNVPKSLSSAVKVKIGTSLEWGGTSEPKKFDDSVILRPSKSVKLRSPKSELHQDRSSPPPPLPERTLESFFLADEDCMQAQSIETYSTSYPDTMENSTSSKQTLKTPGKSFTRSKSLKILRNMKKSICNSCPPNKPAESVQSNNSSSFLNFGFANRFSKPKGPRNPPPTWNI", "assay": "inhibitors of LYP phosphatase, biochemical, fluorescence intensity, uHTS (AID 1779);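 also: plate controls were vehicle with enzyme for no effect and no enzyme for full effect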", "settings": "recombinant LYP phosphatase, at 11.5 µM, stronger effect = higher value", "values": [{"compound": "Cc1ccc2c(C)c(C(=O)NCC(C)(C)N3CCOCC3)oc2c1C", "inhibition": "-8.2% (inactive)"}, {"compound": "O=C(CN1C(=O)/C(=C2\\SC(=S)N(CCS(=O)(=O)O)C2=O)c2ccccc21)Nc1cccc(Br)c1", "inhibition": "71% (active)"}, {"compound": "COc1ccc(-c2cc(C(=O)NCCc3ccc(S(N)(=O)=O)cc3)c3ccccc3n2)cc1", "inhibition": "-2.5% (inactive)"}, {"compound": "COc1ccc(S(=O)(=O)Nc2nccs2)cc1OC", "inhibition": "-10.2% (inactive)"}, {"compound": "COc1cc(CC(NC(C)=O)C(=O)NC2CCN(c3nc(C)cc(C)c3C#N)CC2)cc(OC)c1", "note": "(stereo not drawn)", "inhibition": "-2.6% (inactive)"}, {"compound": "O=C(CN1C(=O)c2ccccc2C1=O)N1CCN=C1c1ccccc1", "inhibition": "-8.9% (inactive)"}, {"compound": "COC(=O)C1CCN(Cc2ccc(OCCCN3CCN(c4ccc([N+](=O)[O-])cc4)CC3)cc2)CC1", "inhibition": "78.6% (active)"}, {"compound": "CCc1cccc(NC(=O)C2CCCN(c3ncnc4c3nc3n4CCCCC3)C2)c1", "note": "(stereo not drawn)", "inhibition": "-6.4% (inactive)"}, {"compound": "Cc1ccc(OCC(=O)N/N=C/c2ccco2)cc1", "inhibition": "-5.1% (inactive)"}, {"compound": "COc1ccc(C2C(C#N)=C(N)Oc3cc(C)n(CCN4CCOCC4)c(=O)c32)cc1OC", "note": "(stereo not drawn)", "inhibition": "-4.7% (inactive)"}, {"compound": "FC(F)(F)c1cc(Cl)c2nnc(-c3cccnc3)n2c1", "inhibition": "-4.4% (inactive)"}, {"compound": "O=C(O)c1cccc(NC(=O)c2ccc3c(c2)C(=O)N(c2cccc([N+](=O)[O-])c2)C3=O)c1", "inhibition": "-2% (inactive)"}, {"compound": "CCCc1nc2c(=O)n(C)c(=O)nc-2n(C)n1", "inhibition": "79% (active)"}, {"compound": "COc1ccc(CCNC(=O)CCC(=O)N2CCN(S(=O)(=O)c3ccccc3)CC2)cc1OC", "inhibition": "-4.5% (inactive)"}, {"compound": "CSc1nsc(SCC(=O)Nc2cccc(C(=O)O)c2)n1", "inhibition": "-1.3% (inactive)"}, {"compound": "CCOc1c(O)ccc(C2NC(=O)N(C)C(C)=C2C(=O)OC)c1[N+](=O)[O-]", "note": "(stereo not drawn)", "inhibition": "4% (inactive)"}, {"compound": "COc1cccc(C2C(C(=O)c3cc4ccccc4o3)=C(O)C(=O)N2c2cc(C)on2)c1", "note": "(stereo not drawn)", "inhibition": "-8% (inactive)"}, {"compound": "Cc1ccccc1Cn1cc(NC(=O)c2cc(-c3ccco3)on2)cn1", "inhibition": "-0.1% (inactive)"}, {"compound": "S=C(NCc1ccc(Cl)cc1Cl)NC1CCCCC1", "inhibition": "68.1% (active)"}, {"compound": "COc1cccc(C(=O)NNC(=O)C(=O)N2CCCCC2)c1", "inhibition": "-8.5% (inactive)"}, {"compound": "O=C(CN1C(=O)CSc2ccccc21)Nc1ccccc1C(=O)N1CCOCC1", "inhibition": "-0.4% (inactive)"}, {"compound": "O=C(O)c1ccc(-n2c(=O)c3ccccc3c3ccccc3c2=O)cc1", "inhibition": "-4% (inactive)"}, {"compound": "CCOC(=O)c1cc(-c2cc(OC)c(OC)c(OC)c2)nc2c1c(=O)[nH]c(=O)n2Cc1ccccc1", "inhibition": "-8.7% (inactive)"}, {"compound": "C=CCc1cccc2cc(C(=O)Nc3ccc(S(=O)(=O)Nc4nnc(CC)s4)cc3)c(=O)oc12", "inhibition": "71.3% (active)"}, {"compound": "Cn1cccc1Cc1nnc(SCC(=O)Nc2ccccc2F)n1-c1ccc(F)cc1", "inhibition": "8.3% (inactive)"}, {"compound": "CCN(CC)C(=O)c1sc(NC(=O)Cc2ccccc2)c(C#N)c1C", "inhibition": "-7.8% (inactive)"}, {"compound": "COC(=O)C1=NN(C(=O)c2ccc(Br)cc2)C(O)(C(C)(C)C)C1", "note": "(stereo not drawn)", "inhibition": "-3.5% (inactive)"}, {"compound": "CC(=O)N1c2c(cc(Br)cc2S(=O)(=O)N2CCCCC2)CC1C", "note": "(stereo not drawn)", "inhibition": "-0.1% (inactive)"}]}]}
